What was measured:
Assay type in all cases: functional
[1] = molecular target: Solute carrier family 2, facilitated glucose transporter member 1 (Homo sapiens) (UniProt P11166); experiment: ST_JUDE_LEISH: Cytotoxicity at 2uM final concentration against transgenic Leishmania Mexicana promastigotes LmGLUT1 that are glucose transport deficient and complemented with the human glucose transporter GLUT1. Activity is measured by DNA content using SYBR green in vitro
[2] = molecular target: Hexose transporter 1 (Plasmodium falciparum) (UniProt O97467); experiment: ST_JUDE_LEISH: Cytotoxicity at 2uM final concentration against transgenic Leishmania Mexicana promastigotes LmPfHT that are glucose transport deficient and complemented with the Plasmodium falciparum hexose transporter. Activity is measured by DNA content using SYBR green in vitro
[3] = molecular target: Glucose transporter (Leishmania mexicana) (UniProt O61059); experiment: ST_JUDE_LEISH: Cytotoxicity at 2uM final concentration against transgenic Leishmania Mexicana promastigotes LmGT2 that are glucose transport deficient and complemented with the L. Mexicana glucose transporter 2. Activity is measured by DNA content using SYBR green in vitro

Solute carrier family 2, facilitated glucose transporter member 1 (Homo sapiens), sequence (P11166 whole entry): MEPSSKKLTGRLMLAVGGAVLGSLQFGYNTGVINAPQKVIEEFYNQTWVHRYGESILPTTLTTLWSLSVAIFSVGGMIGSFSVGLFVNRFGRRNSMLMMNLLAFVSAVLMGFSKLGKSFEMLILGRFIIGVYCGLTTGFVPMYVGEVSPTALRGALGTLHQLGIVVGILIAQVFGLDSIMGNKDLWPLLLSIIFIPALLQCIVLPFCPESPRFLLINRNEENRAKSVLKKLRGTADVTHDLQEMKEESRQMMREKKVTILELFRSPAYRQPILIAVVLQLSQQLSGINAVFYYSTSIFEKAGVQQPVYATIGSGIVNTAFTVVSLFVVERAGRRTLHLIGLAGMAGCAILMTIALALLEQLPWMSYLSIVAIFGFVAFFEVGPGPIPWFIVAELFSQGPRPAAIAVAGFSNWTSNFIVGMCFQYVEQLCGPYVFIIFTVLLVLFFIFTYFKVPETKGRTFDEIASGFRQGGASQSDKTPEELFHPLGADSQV

Row | SMILES | inhibition [1] [%] | inhibition [2] [%] | inhibition [3] [%]
1 | O=C(Nc1cccc(C(F)(F)F)c1)c1ccc(S(=O)(=O)NCC2CCCN(CC3CCCCC3)C2)cc1 (stereo not given) | 1.23 | 0.41 | -0.91
2 | CC(CN1CCN(C)CC1)C(=O)Nc1ccc(-c2ccc(-c3nc4cc(F)ccc4[nH]3)cc2)cc1 (stereo not given) | 9.06 | 3.05 | 8.04
3 | O=C(NCCCN1CCC(Cc2ccccc2)CC1)c1cc2c(Cl)nc3ccccc3c2s1 | 0.05 | 1.9 | -0.45
4 | CCSc1nc2sc3c(c2c(=O)n1-c1ccccc1)CCN(C)C3 | 0.1 | 0.76 | -0.96
5 | Cc1cccc2nc(-c3ccc(-c4ccc(C(=O)NCCc5cn(C)cn5)cc4)s3)[nH]c12 | 4.34 | 5.34 | 2.6
6 | CC(C)c1ccc(NC(S)=NN=Cc2ccccn2)cc1 | 63.9 | 88.5 | 86.1
7 | CN1CCCN(Cc2cccc(-c3ccc(CNC(=O)c4cccc(Cl)c4)c(F)c3)c2)CC1 | 69.9 | 63.1 | 30.9
8 | Cc1cc2nc(-c3cc(Br)ccc3O)c(-c3cc(Br)ccc3O)nc2cc1C | -1.26 | -1.38 | -1.13
9 | Cn1ccnc1CNC(=O)c1ccc(-c2cccc(-c3nc4cc(C(F)(F)F)ccc4[nH]3)c2)cc1 | 1.73 | 0.7 | 0.2
10 | COc1ccc2nccc(NC(=O)C3(O)CCC(NCc4ccc5c(c4)NCCS5)CC3)c2n1 (stereo not given) | 15 | 22.5 | 7.11
11 | N=C(N)NN=Cc1c[nH]c2ccc(-c3ccccc3)cc12 | 0.57 | 0.13 | 1.34
12 | Cc1ccccc1OCC(O)CNC1CCC(NCC(O)COc2ccccc2C)CC1 (stereo not given) | 10.2 | 10.5 | 5.8
13 | c1ccc(CN2CCC(NCc3ccccc3-c3cccc(CNCc4ccc5c(c4)OCO5)c3)CC2)cc1 | -2.53 | -0.36 | 0.7
14 | CCc1n[nH]c(C(=O)NC2CCN(CC3(c4ccc(OC)cc4)CCCCC3)CC2)c1C | 3.43 | 2.97 | 1.81
15 | Cc1ccccc1C1CCN(C2CCC(NC(=O)c3cc4cc(Cl)ccc4o3)CC2)CC1 (stereo not given) | 1.84 | 1.17 | 3.04
16 | CC(=O)N1Cc2ccccc2C1=O | 2.88 | 3.51 | 2.11
17 | COc1ccc(-c2ccc(CNCc3ccsc3)cc2)cc1S(=O)(=O)NCCN1CCCC1 | -0.99 | 0.23 | -2.28
18 | Cc1c(C(=O)Nc2cc(Sc3ccc(F)cc3)cc([N+](=O)[O-])c2)sc2ncn(Cc3ccccc3F)c(=O)c12 | 9.44 | 9.11 | 8.4
19 | O=C(NCCCCN1CCC(c2ccc3c(c2OCCO)CCCC3)CC1)c1ccc(-c2ccc(C(F)(F)F)cc2)cc1 | -0.75 | 0.12 | 5.23
20 | COc1ccc(CCN2CCC(Nc3nc4ccccc4n3CCc3ccc(OC)cc3)CC2)cc1 | 4.38 | -1.39 | 12.5
21 | Nc1nc(N)c2c(Oc3cccc4ccccc34)cccc2n1 | 4.57 | 2.3 | 3.17
22 | CC(=O)Nc1cccc(C(=O)Nc2ccc(-c3cccc(-c4nc5cc(F)ccc5[nH]4)c3)cc2)c1 | 4.65 | 4.15 | 5.47
23 | O=C(NC1CCCCN(Cc2ccccc2O)C1)c1cccc(C(F)(F)F)c1 (stereo not given) | 2.43 | 1.72 | -4.05
24 | COc1ccc(Cc2c(C)nc3nc(N)nc(N)c3c2C)cc1 | 39 | 38.2 | 34.5

Row | SMILES | inhibition [1] [%] | inhibition [2] [%] | inhibition [3] [%]
25 | COc1ccc(Cl)cc1NC(=O)C(C)Nc1ccc(-c2ccccc2)cc1 (stereo not given) | 2.84 | 2.75 | 5.12
26 | Clc1ccc(-c2nc3cc(-c4ccc5nc(-c6ccc(Cl)cc6)[nH]c5c4)ccc3[nH]2)cc1 | 11.2 | 12.2 | 8.04
27 | CCOCn1c(-c2ccccc2)cc2c3c(N)nc(N)nc3ccc21 | 98.3 | 100 | 101
28 | Oc1ccc2nc(NCCCc3ccccc3)nc(NCCCc3ccccc3)c2c1 | 28.4 | 20.7 | 11.1
29 | Cc1cccc2nc(-c3ccc(-c4ccc(NC(=O)CN5CCN(C)CC5)cc4)s3)[nH]c12 | -0.59 | -1.98 | -1.35
30 | CCOc1ccc2c(=NN=Cc3ccccc3F)cc(C)[nH]c2c1 | 1.77 | 1.33 | -0.43
31 | COc1cc2nc(N3CCC(CNC(=O)c4ccc(-c5ccc(C(=O)N(C)C)cc5)c(OCCO)c4)CC3)nc(N)c2cc1OC | 2.82 | 3.22 | 2.26
32 | CC1(C)NC(N)=NC(=N)N1OCc1cccs1 | 10.6 | 7.52 | 7.36
33 | CS(=O)(=O)CCN(CCS(C)(=O)=O)Cc1ccc(-c2ccc3ncnc(Nc4ccc(OCc5cccc(F)c5)c(Cl)c4)c3c2)o1 | 2 | 2.02 | 2.35
34 | COc1ccc2c(NN=Cc3cccnc3)ccnc2c1 | 0.4 | 2.02 | -0.33
35 | O=C(CCN(Cc1ccco1)c1nc(-c2ccc(F)cc2)nc2ccccc12)NC1CC1 | 4.96 | 1.65 | 9.67
36 | Nc1nc(N)c2cc3ccc(OCc4ccccc4)cc3nc2n1 | 12.2 | 9.05 | 6.89
37 | CCc1ccccc1N1CCN(CCCC(=O)c2ccc(NC(=O)c3cc(Cl)cc(Cl)c3)cc2)CC1 | 3.17 | 4.43 | 3.44
38 | COc1ccc2ncc(F)c([C@H](O)CN3CCC(NCc4ccc5c(c4)NC(=O)CS5)CC3)c2c1 | -1.54 | -0.25 | -1.73
39 | CCCCNC[C@@H](O)[C@H](Cc1ccccc1)NC(=O)c1cc(NCC)cc(N2CCCCS2(=O)=O)c1 | 4.19 | 2.9 | 3.45
40 | CCc1c(CCNCCCCCCNCCc2ccc([N+](=O)[O-])cc2)ccc(OC)c1OC | 12.1 | 10.1 | 12.9
41 | Cc1nnsc1C(=O)Nc1cccc(-c2ccc(-c3nc4cccc(C)c4[nH]3)s2)c1 | 1.88 | 1.77 | 3.82
42 | Cc1ccc(Nc2nc3cc(Nc4ccnc(Nc5ccc(CS(C)(=O)=O)cc5)n4)ccc3o2)cc1 | 9.35 | 9.37 | 5.97
43 | COc1ccc2c(=NN=CC=Cc3ccccc3)cc(C)[nH]c2c1 | 0.78 | 4.29 | 3.21
44 | CC(C)(C)Oc1ccc(CC2NC3(C(=O)N(Cc4ccc(C(C)(C)C)cc4)c4ccccc43)C3C(=O)N(c4ccc(Br)cc4)C(=O)C23)cc1 (stereo not given) | -1.37 | 3 | 0.37
45 | CC(=O)N(C)c1cccc(C(=O)Nc2cccc(-c3cccc(-c4nc5cc(C(F)(F)F)ccc5[nH]4)c3)c2)c1 | 12.3 | 12 | 5.52
46 | CN(C)Cc1cccc(-c2ccc(NC(=O)c3ccc4c(=O)n(CCN5CCCCC5)cnc4c3)cc2)c1 | 3.67 | 3.74 | 0.81
47 | Cc1cc(NCCCN2CCCC2=O)n2c(nc3ccccc32)c1C#N | 0.96 | 3.33 | 2.22
48 | CCOC(=O)c1c[nH]c2c(sc3cc(OC)ccc32)c1=O | -0.83 | -0.51 | -0.47

Row | SMILES | inhibition [1] [%] | inhibition [2] [%] | inhibition [3] [%]
49 | Cc1cc(Oc2ccc(-n3ccnc3)cc2)nc(N2CCN(CCCN3CCCC3)CC2)n1 | 4 | 5.53 | 2.69
50 | CS(=O)(=O)Cc1ccc(Nc2nccc(NC3CCN(c4nccc(C(F)(F)F)n4)CC3)n2)cc1 | 2.96 | 1.41 | -2.6
51 | ON=C(c1nc2ccccc2[nH]1)c1nc2ccccc2[nH]1 | -0.84 | -0.51 | 0.76
52 | Cc1cc(N(C)C)nc(Nc2ccc(NC(=O)C(C)Oc3ccccc3)cc2)n1 (stereo not given) | 13.2 | 14.5 | 9.35
53 | CNS(=O)(=O)CCNCc1ccc(-c2ccc3ncnc(Nc4ccc(OCc5ccccc5)cc4)c3c2)o1 | 6.09 | 6.17 | 3.83
54 | O=C(NCc1ccc2c(c1)OCO2)c1nn(CCN2CCC(N3CCCC3)CC2)cc1-c1ccc(Cl)c(Cl)c1 | 2.53 | 0.54 | 0.75
55 | Cc1noc(C)c1-c1cccc(CNCc2ccc(-c3ccc(-c4nc5cccc(C)c5[nH]4)cc3)cc2)c1 | 2.03 | 0.15 | -0.62
56 | Cc1cc(N[C@@H](Cc2ccccc2)C(=O)Nc2ccccc2)nc(NCCc2ccccn2)n1 | 4.62 | 4.95 | 3.53
57 | COc1ccc(N2CCN(CCCCNC(=O)c3ccc(NC(=O)c4cccc(Cl)c4)cc3)CC2)c(OC)c1 | 3.81 | 0.48 | 4.97
58 | Cc1cccc2nc(-c3ccc(-c4cccc(CNCc5ccccc5)c4)s3)[nH]c12 | -1.26 | -0.6 | -0.69
59 | COc1cc(C(=O)NCc2nn(CCN3CCC(N4CCCC4)CC3)cc2-c2ccc(Cl)c(Cl)c2)cc(OC)c1OC | -2.77 | 3.08 | 3.75
60 | CN1CCC(NC(=O)c2cccc(Nc3cc(Nc4cccc(Br)c4)ncn3)c2)CC1 | 4.2 | 3.45 | 2.65
61 | COc1cc2c(cc1C=CC(=O)N1CCN(Cc3nc(O)c4c(C)c(C)sc4n3)CC1)OC(C)C2 (stereo not given) | 1.98 | 3.73 | 2.08
62 | CCc1cn2c3c(cc(C(=O)N[C@@H](Cc4ccccc4)[C@H](O)CNCc4ccc(C)cc4)cc13)N(C)S(=O)(=O)CC2 | -0.24 | 1.57 | 0.38
63 | COc1cccc(NC(=O)c2nc(N3CCN(c4ccncc4)CC3)ccc2Cl)c1 | -1.23 | 1.65 | 0.29
64 | CCNc1cc(C(=O)N[C@@H](Cc2ccccc2)[C@H](O)CNC(C)(C)CCCC(C)C)cc(N2CCCC2=O)c1 | 2.43 | 1.71 | 3.47
65 | Oc1ccc(CCNc2nc(NCCCOc3ccccc3-c3cccnc3)nc(N3CCNCC3)n2)cc1 | 5.04 | 7.86 | 5.99
66 | COc1cc(C(=O)N2N=C(c3c(-c4ccccc4)c4cc(Br)ccc4[nH]c3=O)CC2c2cccc([N+](=O)[O-])c2)cc(OC)c1OC (stereo not given) | 3.48 | 3.48 | 3.79
67 | COc1ccc(CNCCc2cccs2)cc1-c1ccc(S(=O)(=O)NCCN2CCCC2)cc1 | 5.85 | 5.79 | 2.85
68 | O=C(Nc1cccc(-c2nn3ncccc3c2-c2ccnc(Nc3ccc(N4CCOCC4)cc3)n2)c1)c1c(F)cccc1F | 10.7 | 16.6 | 6.47
69 | CCC[C@@H]([C@@H](CC1CCCCC1)C(=O)N[C@@H](CCOC(=O)NCC)C(=O)Nc1nccs1)N(O)C=O | 8.61 | 10.3 | 9.7
70 | N[C@@H](Cc1ccc(O)cc1)C(=O)NC(c1ccccc1)c1c(O)ccc2ccccc12 (stereo not given in full) | -0.12 | -0.91 | -0.99

Source: ChEMBL document CHEMBL3433997, “St. Jude Leishmania screening dataset” (2016)
